From PubChem BioAssay (NCI)
This is part of a sample that, as a whole, favours compounds with a hit. Of some 83,000 tested, about 20% had one in any assay.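 Results are percent growth after 48 hours of single-concentration exposure. 100 means growth as in untreated cells, lower positive values show inhibition; negative values down to -100 show cell death.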 Values without a mark were called inactive. Calls of active or inactive are those of the source. How the source made its calls: active means growth percent below 10; inactive means the rest.

Key:
Test in all cases: NCI-60 one-dose screen, 48 h (100 = growth as untreated, 0 = no growth, -100 = all killed)
Conditions in all cases: 10 µM unless noted
DU-145 prostate = tested on: DU-145 prostate
K-562 leukemia = tested on: K-562 leukemia
MALME-3M melanoma = tested on: MALME-3M melanoma
MDA-MB-231 breast = tested on: MDA-MB-231 breast
RXF 393 renal = tested on: RXF 393 renal
SF-268 CNS = tested on: SF-268 CNS
SF-295 CNS = tested on: SF-295 CNS
SF-539 CNS = tested on: SF-539 CNS
UACC-257 melanoma = tested on: UACC-257 melanoma
M14 melanoma = tested on: M14 melanoma

Compound	growth (DU-145 prostate)	growth (K-562 leukemia)	growth (MALME-3M melanoma)	growth (MDA-MB-231 breast)	growth (RXF 393 renal)	growth (SF-268 CNS)	growth (SF-295 CNS)	growth (SF-539 CNS)	growth (UACC-257 melanoma)	growth (M14 melanoma)
O=S(=O)(NCCCNc1nccc(-c2[nH]c(-c3ccccc3)nc2-c2ccc(F)c(O)c2)n1)c1cccc2ccccc12	61.5%	23.3%	32.8%	77.2%	75.4%	75.3%	45.7%	93.7%	44.1%	29.4%
Cc1ccc(/C=N/Nc2nc(Nc3ccccc3)nc(Nc3ccc(S(N)(=O)=O)cc3)n2)cc1	65.1%	56.8%	91.8%	73.4%	-2.59% (active)	87.1%	57.7%	44.7%	101%	72.8%
N#C/C(=C\c1ccc(-c2ccc(Cl)cc2)o1)C(=O)Nc1ncc(Cc2ccc(Br)cc2)s1	9.81% (active)	42.7%	-34.1% (active)	3.41% (active)	33.1%	33.2%	-2.23% (active)	1.63% (active)	46.6%	10.2%
O=C(CSc1cc[n+](CCCCO)c2ccccc12)n1ccc2ccccc21	110%	98.2%	99.7%	88.2%	107%	109%	99.7%	99.2%	95.2%	96.6%
CS(=O)(=O)c1nccc(-c2c(-c3cccc(OCc4ccc(Cl)c(C(F)(F)F)c4)c3)nc3sccn23)n1	-25% (active)	14.2%	88.3%	84.4%	78%	104%	95%	93.3%	66.9%	72.9%
CN1CCN(Cc2ccc(NC(=O)c3cncc(C#Cc4cnc5ccc(NCCO)nn45)c3)cc2C(F)(F)F)CC1	-2.12% (active)	5.38% (active)	-69.7% (active)	1.53% (active)	-74.3% (active)	-40.9% (active)	16.6%	-74.4% (active)	-6.58% (active)	-70.9% (active)
Clc1ccc2[nH]cc(-c3nn4cc(-c5cccnc5)nc4s3)c2c1	107%	94.7%	90.6%	71.7%	113%	107%	96.7%	95.6%	109%	99.2%
O=C1[C@@H]2Cc3c([nH]c4ccccc34)[C@@H](c3ccc(Cl)cc3)N2C(=O)CN1C1CCN(Cc2c(F)cccc2F)CC1	49.2%	16.8%	88.8%	66.4%	44.4%	39.2%	41.4%	60.9%	51.1%	14.4%
COc1ccc([C@@H]2C(=O)N(c3cc(OC)c(OC)c(OC)c3)[C@H]2c2ccc(OC)c(O)c2)cc1	10.9%	12.7%	69.5%	28.8%	16.7%	25.2%	17.9%	5.74% (active)	56.6%	12.6%
Cn1c(SCC(=O)c2ccc(F)cc2)nc2ccccc2c1=O	98%	76.4%	109%	91.7%	108%	99%	97.9%	98.2%	107%	95.8%
O=C(CCl)Nc1ccc(NC(=O)c2cc(Cl)ccc2O)c(Cl)c1	95.2%	32.8%	81.8%	87.6%	87.4%	85%	83.6%	73.1%	89.9%	76.6%
Cc1ccc(C(=O)CSc2nc3ccccc3c(=O)n2C)cc1	95.3%	68.8%	107%	80%	101%	94.5%	88.6%	93.4%	93.2%	94.3%
CC(C)NC(=O)c1cc(-c2ccc(NC(=O)Nc3ccc(F)cc3)cc2)nc2cccnc12	114%	110%	118%	97.8%	123%	109%	97.7%	102%	102%	102%
CCOC(=O)c1c(NC(=O)c2ccc(C(F)(F)F)cc2)sc2c3c(ccc12)OCN(C)C3	21.6%	-28.3% (active)	72.6%	10.9%	-70% (active)	63.6%	66.2%	-73.1% (active)	71.6%	30.1%
O=c1oc2ccc(-c3ccc(F)cc3F)cc2c(=O)n1-c1ccc(Br)cc1F	85.2%	45.4%	61.5%	87%	80.8%	58.6%	77.6%	74.3%	48.1%	80.7%
CN(C)CCNc1ccc2ncc(C#Cc3cncc(C(=O)Nc4ccc(CN5CCN(C)CC5)c(C(F)(F)F)c4)c3)n2n1	18.9%	2.29% (active)	17.4%	-18.2% (active)	-75.1% (active)	-50.9% (active)	45.2%	-71.8% (active)	74.9%	54.1%
CCNC(=O)Oc1ccc(/C(=C(/C)c2ccc(OC)cc2)c2ccc(OCCN3CCCCCC3)cc2)cc1	76%	2.3% (active)	-3.44% (active)	46.8%	12.3%	64%	-20.9% (active)	18.4%	-32.4% (active)	-73.3% (active)
O=c1[nH][nH]c(-c2ccc(F)cc2)c1-c1nc2ccccc2s1	104%	98.1%	84%	85%	99.7%	98.1%	103%	94.8%	107%	89.1%
O=C(/C=C/c1ccc(F)cc1)Nc1cccc2cccnc12	107%	101%	100%	100%	110%	104%	111%	102%	114%	98.5%
CCNCCOc1ccc(/C(=C(/CC)c2ccc(Cl)cc2)c2ccc(OCCCN(C)C)cc2)cc1	-91.7% (active)	0.0244% (active)	-85.1% (active)	-87.2% (active)	-92.1% (active)	-66.7% (active)	-85.8% (active)	-93.9% (active)	-82.8% (active)	-86.9% (active)
Cc1cc(Br)ccc1-n1cc(C#N)c(N)c1C(=O)c1ccc(Br)cc1	119%	119%	106%	93.6%	108%	114%	98.5%	97.4%	103%	89.4%
CN(C)c1ccc(/C=N/Nc2nc(N/N=C/c3ccc(N(C)C)cc3)nc(N3CCCCC3)n2)cc1	77.5%	3.08% (active)	-67.3% (active)	68.6%	93.3%	105%	107%	-12.3% (active)	104%	72.8%
CC(C)Sc1nc(-c2ccccc2)c(C#N)c(N2CCOCC2)n1	83.1%	62.4%	36.5%	63.7%	45.7%	79%	51.1%	50.2%	97.5%	96.9%
CC(C)NC(=O)c1cc(-c2ccc(NC(=O)Nc3ccc(F)c(C(F)(F)F)c3)cc2)nc2cccnc12	100%	84.2%	123%	92.3%	81.9%	92%	86.2%	90.3%	101%	92.3%
C/C(=N/N)c1nnn(-c2ccc(Br)cc2)c1C	108%	91.2%	102%	101%	103%	97.8%	94.2%	93.1%	105%	105%
CNc1sc(S(=O)(=O)NC)nc1S(=O)(=O)c1ccc(C)cc1	107%	97.5%	110%	101%	108%	103%	93.6%	98.6%	100%	101%
C(=N\Nc1nc(N/N=C/c2ccc3c(c2)OCO3)nc(N2CCCCC2)n1)/c1ccc2c(c1)OCO2	99.8%	41.1%	120%	90.7%	79.7%	100%	77.8%	87.6%	108%	97.3%
